HPGD inh – qHTS Assay for Inhibitors of HPGD (15-Hydroxyprostaglandin Dehydrogenase); 15-hydroxyprostaglandin dehydrogenase [NAD(+)] (Homo sapiens), P15428; purified HPGD, NADH fluorescence kinetic, PGE2 substrate; Potency, µM, without a hit: at the highest dose activity change, negative = inhibition, hits mostly inhibitors; 4.3% of 150,000 active; active = well fitted inhibition curve with a large enough effect, not every such curve was filed as active; inconclusive = small, poorly fitted or top-dose-only effect, or another doubt; inactive = no such curve, though single readings can be large or run the other way; note: % is set by controls: 0 for no effect and ±100 for the full control effect
Target sequence (P15428 whole entry, looked up): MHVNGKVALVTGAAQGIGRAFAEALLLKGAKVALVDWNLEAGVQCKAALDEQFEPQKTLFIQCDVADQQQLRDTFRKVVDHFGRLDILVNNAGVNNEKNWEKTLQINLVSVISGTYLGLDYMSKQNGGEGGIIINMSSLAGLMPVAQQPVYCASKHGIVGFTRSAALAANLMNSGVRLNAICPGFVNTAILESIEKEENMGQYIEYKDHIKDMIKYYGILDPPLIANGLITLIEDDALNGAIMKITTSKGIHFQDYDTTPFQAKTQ
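20 nM HPGD preincubated 15 min at room temperature with compound in 50 mM Tris-HCl pH 8, 0.01% Tween 20. Started with 1 mM NAD+ and 30 uM prostaglandin E2; NADH fluorescence (360/450 nm) read 5 times over 30-s intervals, last minus first.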
Luc counter – Counterscreen for Luciferase (Kinase-Glo TM) Inhibition | Luciferin 4-monooxygenase (Photuris pensylvanica), Q27757 | Kinase-Glo luciferase, ATP luminescence, 8 min | Potency, µM (doses to about 38.3 µM), for inactives: at the highest dose activity change, negative = inhibition, most hits filed as inhibitors | 0.28% of 200,000 active; note: % is set by controls: 0 for no effect and ±100 for the full control effect; nearly all actives have a fitted effect of over 60% in size
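Luminescence was the read-out, taken after 8-minute incubation at ambient temperature. Luciferase turned over luciferin with 10 uM ATP in imidazole pH 7.2 buffer containing KCl, MgCl2, Tween 20 and BSA.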
HTT aggregate – qHTS Multiplex Assay to Identify Dual Action Probes in a Cell Model of Huntington: Aggregate Formation (GFP). PC12 HttQ103-GFP aggregates, Acumen cytometry, 40 h. Potency, µM (top dose mostly 46.1 µM), for inactives: at the highest dose activity change, negative = inhibition, hits mostly inhibitors. 1.1% of 220,000 active. AID 1688, 2009; note: % is set by controls: 0 for no effect and ±100 for the full control effect; nearly all actives have a fitted effect of over 60% in size
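Ecdysone-promoter PC12 model expressing HTT exon 1 Q103 fused to GFP, induced by tebufenozide at 100 nM final. Compounds titrated; aggregates sized 1–25 µm scored on a 488 nm laser cytometer.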
Lamin A splicing – qHTS Assay for Modulators of Lamin A Splicing; HeLa LMNA splicing GFP/RFP minigene ratio, 48 h; Potency, µM (top dose mostly 46.1 µM), without a hit: at the top dose ratio change, negative = inhibition, actives largely listed as inhibitors; 0.01% of 200,000 active; active = well fitted inhibition curve with a large enough effect in the signal ratio, with a control signal flat, not every such curve was filed as active; inconclusive = small, poorly fitted or top-dose-only effect, or effect the other way, or a change in a side signal; the % refers to the signal ratio; note: % is set by controls: 0 for no effect and ±100 for the full control effect
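Read-out is the ratio of GFP to DsRed2 object intensity, acquired by 488 nm laser-scanning cytometry on HeLa lamin A-EGFP minigene reporter cells. Compound incubation 48 hrs at 37 °C in Opti-MEM with 2% FBS; DMSO 0.5% final.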
HTT cytoprotect – qHTS Multiplex Assay to Identify Dual Action Probes in a Cell Model of Huntington: Cytoprotection (ATP) | Potency, µM (titrated, usually from 56.4 µM), for inactives: cytoprotection (ATP increase), actives largely listed as activators | PC12 HTT-Q103 induced, cytoprotection, ATP luminescence, 40 h | 0.14% of 230,000 active | AID 1471, 2008; note: % of control where 0% means no effect; nearly all actives have a fitted effect of over 45% in size
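PC12 cells with ecdysone-inducible HTT exon 1 Q103-GFP, induced with 100 nM tebufenozide and co-treated with library compounds in a dose series (1536-well, 1500 cells/well). Cytoprotection read as ATP content by ATPlite luminescence.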
ALDH1A1 block – qHTS Assay for Inhibitors of Aldehyde Dehydrogenase 1 (ALDH1A1); Aldehyde dehydrogenase 1A1 (Homo sapiens), P00352; Purified ALDH1A1, NADH fluorescence, propionaldehyde substrate; AID 1030, 2008; 7.3% of 220,000 active; Potency, µM (series often up to 75.3 µM), for the others: at the top dose activity, negative = inhibition, most hits filed as inhibitors; active = well fitted inhibition curve with a large enough effect, not every such curve was filed as active; inconclusive = small, poorly fitted or top-dose-only effect, or another doubt; inactive = no such curve, though single readings can be large or run the other way;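 note: plate controls were no enzyme wells and a reference inhibitor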
Target sequence (P00352 whole entry, looked up): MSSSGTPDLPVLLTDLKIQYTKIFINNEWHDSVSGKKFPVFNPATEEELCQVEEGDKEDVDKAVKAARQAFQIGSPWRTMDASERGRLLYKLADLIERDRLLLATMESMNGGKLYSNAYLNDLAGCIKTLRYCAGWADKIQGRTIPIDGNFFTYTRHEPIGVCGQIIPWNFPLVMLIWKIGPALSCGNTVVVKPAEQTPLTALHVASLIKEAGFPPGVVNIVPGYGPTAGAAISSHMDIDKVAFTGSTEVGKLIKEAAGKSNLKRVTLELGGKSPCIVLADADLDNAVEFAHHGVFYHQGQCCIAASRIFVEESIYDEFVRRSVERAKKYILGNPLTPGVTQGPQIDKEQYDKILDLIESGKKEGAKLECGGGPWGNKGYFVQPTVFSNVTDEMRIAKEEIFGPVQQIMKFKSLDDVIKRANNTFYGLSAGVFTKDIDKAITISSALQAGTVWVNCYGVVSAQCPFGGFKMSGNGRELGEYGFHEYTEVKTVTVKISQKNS
Numbers without * were called inactive; ? = inconclusive; · = no result shown; ! = not confirmed by another sample; [ ] = remark or other dose. Shown are actives, neighbours in structure and some others; about 9% of the full set was active somewhere. Unless noted, calls come from the whole dose curve; as a rule, active = well fitted curve in the direction sought with a large enough effect; inconclusive = small, poorly fitted or top-dose-only effect, or another doubt; inactive = no such curve, though single readings can be large; an effect the other way counts as inactive or inconclusive. Potency is the fitted concentration of half-maximal effect.

SMILES	HPGD inh	Luc counter	HTT aggregate	Lamin A splicing	HTT cytoprotect	ALDH1A1 block
CN(C)c1ccc(-[n+]2c(-c3ccccc3)cc(-c3ccccc3)cc2-c2ccccc2)cc1	·	0%	1.1µM*	?	-163%	-14%
Cc1cccc(CN2CCN(c3ccc(Cl)cc3)CC2)c1	·	4%	21%	?	-9%[10 µM]	?
O=C1NC(=O)C(=Cc2cc3c(cc2[N+](=O)[O-])OCO3)C(=O)N1	·	-3%	-3%	-8%[46 µM]	-41%	16µM*
CN1C2CCC1/C(=C/c1ccccn1)C(=O)/C2=C\c1ccccn1	-10%	0%	?	?	·	-2%
CC(=NCc1ccco1)c1c(O)n(-c2ccccc2)c(=O)[nH]c1=O	-14%	-2%	13%	-14%	-1%	?
COc1cc(CN2CCN(C(=O)COc3ccccc3)CC2)cc(OC)c1OC	-5%	-8%	-8%	9%	-33%	?
O=C1NC(=O)C(=Cc2ccc(OCC(=O)N3CCOCC3)cc2)C(=O)N1	-20%	-1%	-11%	?	·	5µM*
O=C(O)c1cccc2c1NC(c1cccc([N+](=O)[O-])c1)C1CC(Sc3ccccc3[N+](=O)[O-])C(Cl)C21 (stereo not drawn)	·	-6%	·	5%[46 µM]	·	3.5µM*
Cc1c(N=Nc2c(O)n(Cc3ccccc3)c(=O)[nH]c2=O)c(=O)n(-c2ccccc2)n1C	?	2%	-27%	?	10%[0.074 µM]	-5%
COc1ccccc1OCC#CCN1CCCCCC1	·	2%	?	·	5.6µM*	28µM*
O=C(/C=C/c1ccccc1)C1C(=O)c2ccccc2C1=O	-13%	-13%	?	?	-30%[1.9 µM]	8%
CCC(=Nc1cc(OC)ccc1OC)c1c(O)[nH]c(=O)[nH]c1=O	25µM*	-4%	-5%	?	-4%	?
CCN(CC)C(=O)c1ccc2c(c1)C1C(Cl)C(Sc3ccccc3[N+](=O)[O-])CC1C(C(=O)O)N2 (stereo not drawn)	·	·	20%[9.22 µM]	·	21%[10 µM]	25µM*
C=CCn1c(O)c(/C(CC)=N/NC(=S)Nc2ccccc2)c(=O)[nH]c1=O	·	·	3%[9.22 µM]	·	19%[10 µM]	18µM*
Cc1ccc(CN2CC3CC(C2)c2cccc(=O)n2C3)cc1 (stereo not drawn)	1%	0%	8%	?	5%	2%
COc1ccc(CCn2c(O)c(C=NCc3ccc4c(c3)OCO4)c(=O)[nH]c2=O)cc1OC	-4%	-1%	8%	4%	-22%	5µM*
CNC(=O)Oc1ccc2c(c1)C(=O)c1ccccc1CO2	-23%	-4%	7%	-3%	0%	11µM*
Cc1[nH]c2ccccc2c1/C=N/O	13µM*	-5%	-1%	17%	-5%[0.074 µM]	-9%
Nc1ccccc1C(=O)OCCOc1ccccc1	?	13%	-8%	8%	4%[0.074 µM]	?
CCN(CC)CCNCc1nc2ccccc2c(=O)n1-c1ccc(F)cc1	-5%	-1%	10%	-14%	·	0%
COc1cccc(CN2CCCCC2c2cccnc2)c1 (stereo not drawn)	-16%	-3%	-21%	?	-9%	32µM*
O=C1NC(=O)N(c2ccccc2)C(=O)/C1=C\c1ccc([N+](=O)[O-])s1	·	·	-11%[9.22 µM]	·	-3%[10 µM]	·
Cc1ccc(N2C(=O)NC(=O)/C(=C\c3cnc(-c4ccccc4)nc3)C2=O)cc1	?	-3%	3%	-3%	25%[10 µM]	8.9µM*
CC(C)c1ccc(-n2c(O)c(/C=N/NC(=O)c3ccccc3O)c(=O)[nH]c2=S)cc1	·	·	16%[9.22 µM]	·	14%[10 µM]	·
Cc1ccc(C2NC(=S)NC(c3ccc(C)cc3)C23C(=O)NC(=O)NC3=O)cc1 (stereo not drawn)	-2%	-3%	?	5%	-14%	9%
SMILES	HPGD inh	Luc counter	HTT aggregate	Lamin A splicing	HTT cytoprotect	ALDH1A1 block
CN1CCN(c2ccc(C=O)cc2)CC1	-5%	-8%	19%	11%	24%	13µM*
COC1=CC(=O)O[C@@H](/C=C/c2ccc3c(c2)OCO3)C1	-6%	·	·	·	-79%	25µM*
O=C(Cc1ccccc1)N1CCN(Cc2c[nH]c3ccccc23)CC1	-9%	13%	13µM*	?	-73%[10 µM]	25µM*
CCCCn1c(O)c(C=NC2CC3CCC2(C)C3(C)C)c(=O)[nH]c1=O (stereo not drawn)	-12%	3%	13µM*	?	5%[10 µM]	-5%
Clc1ccc(N2CC3CCC(C2)N3)nn1	-11%	-3%	·	-14%	·	11%
CCCC(C)C1C(C#N)=C(N)Oc2c1c(=O)oc1ccccc21 (stereo not drawn)	?	-1%	-1%	-13%	-14%	-2%
CC(C)(C)c1ccc(O)c(C[N+](C)(C)C)c1	-16%	-5%[7.66 µM]	·	·	13%[10 µM]	15%[13.5 µM]
Cc1cc(/C=C2/C(=O)NC(=O)N(Cc3ccco3)C2=O)c(C)n1-c1ccccc1O	·	·	1%[9.22 µM]	·	-10%[10 µM]	·
Cc1ccc(N=C2N=C(N)c3ccccc32)c(C)c1	-17%	1%	2%	?	8%[10 µM]	7%
CCN(CCNc1ccc([N+](=O)[O-])c2cccnc12)S(=O)(=O)c1ccccc1	·	·	4%	-24%	?	-7%
Cc1cccc(N2C(=O)NC(=O)/C(=C\c3ccc4c(c3)CCCN4Cc3ccccc3)C2=O)c1	7.1µM*	-2%	?	-6%	26%[10 µM]	0.18µM*
C=CCOC(=O)C1=C(C)OC(N)=C(C#N)[C@@]12C(=O)N(CC(N)=O)c1ccccc12	·	·	12%	-3%	-11%	10%
COc1ccc(/C=C2\C(=O)NC(=O)N(CCC3=CCCCC3)C2=O)c(OC)c1	20µM*	-3%	-4%	-9%	3%[10 µM]	0.32µM*
Clc1ccc2c(c1)C(c1ccccc1Cl)=NCc1nnc(N3CCN(CCOc4ccccc4)CC3)n1-2	-3%	-4%	?	?	·	10µM*
COc1cccc(NC(=O)N2CCC3(CC2)OCCO3)c1	-9%	-2%	11%	-5%	2%[10 µM]	4%
CCCCn1c(C)c(C(=O)OCC)c2c(CN3CCOCC3)c(O)ccc21	1%	-4%	7%	-3%	-28%	-10%
CC1(C)CN=C(Nc2ccc(F)c(F)c2)S1	25µM*	-2%	-20%	-2%	-9%	-4%
CC1=NN(c2ccccc2)C(=O)/C1=C/c1c(O)[nH]c(=S)[nH]c1=O	20µM*	0%	-20%	1%	-19%	?
CN1CCc2nc3sc(C#N)c(N)c3c(-c3cccs3)c2C1	-8%	-3%	-4%	0%	13µM*	-3%
CC(C)OC(=O)Nc1cccc(Cl)c1	13µM*	-3%	·	-4%	·	-1%
CCC1(c2ccccc2)C(=O)N(C)C(=O)N(C)C1=O	5%	5%	-6%	1%	-30%	2%
CC(=O)c1ccc(OC(C)C)c(Cc2c(O)[nH]c(=S)[nH]c2=O)c1	·	1%	13%[9.22 µM]	·	-2%[10 µM]	18µM*

Screens from PubChem.
